Assay results reported in PubChem BioAssay (Tox21).
Inconclusive results are not listed. Where a call stands in place of a potency, no number is given. Values without a mark were called inactive. Activity calls are given as the source filed them. Calls come from the whole dose curve; as a rule, active = well fitted cell-killing curve with a large enough effect in the repeat runs; inconclusive = weak or mixed curves, or effect the other way; inactive = flat fitted curve, though single readings scatter.

assay: cAMP Responsive Elements (CRE) small molecule antagonists, cell-based qHTS assay: qHTS cell viability counter screen (AID 2060913); conditions: CRE-bla HEK293T viability, CellTiter-Glo luminescence, 5 h; series mostly up to 92.4 µM; note: nearly all actives have a fitted effect of over 40% in size
Method in brief: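 Viability of NKH477-stimulated (0.25 uM final) CRE-bla HEK293T cells is measured by CellTiter-Glo luminescence following 3 hrs compound exposure at 37 C.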
Potency is the fitted concentration of half-maximal effect.

Compound | Potency | viability change, negative = cytotoxic
CC(=O)CC(C)(C)C1CCCCC1 | inactive | –
CC[C@@]1(c2ccccc2)NC(=O)N(C)C1=O | inactive | –
C[C@H](NC(CCc1ccccc1)C(=O)O)C(=O)N1CCC[C@H]1C(=O)O (stereo not given in full) | inactive | –
O=C(OC(=O)c1ccccc1)c1ccccc1 | inactive | –
C[C@]12C[C@H](O)[C@H]3[C@@H](CCC4=CC(=O)CC[C@@]43C)[C@@H]1CC[C@@H]2C(=O)CO | inactive | –
CCCC(C)CO (stereo not given) | inactive | –
NS(=O)(=O)c1cc(C(=O)O)c(NCc2ccco2)cc1Cl | inactive | –
CCCCNC1CC(C)(C)NC(C)(C)C1 | inactive | –
CCCC(=O)OCC(COC(=O)CCC)OC(=O)CCC | inactive | –
COc1ccnc(CS(=O)c2nc3cc(OC(F)F)ccc3[nH]2)c1OC (stereo not given) | inactive | –
CCN(CC)c1ccc(C=O)cc1 | inactive | –
CCn1cc(C(=O)O)c(=O)c2cc(F)c(N3CCNCC3)nc21 | inactive | –
CCn1nc(C)c2c1C(=O)NCC(c1ccc(O)cc1)=N2 | inactive | –
CCCCC | inactive | –
CCN(O)CC | inactive | –
CCc1nnc(NS(=O)(=O)c2ccc(N)cc2)s1 | inactive | –
C=CN1CCCCCC1=O | inactive | –
CCOC(=O)COc1cc(-n2ncc(C(F)(F)F)c(C)c2=O)c(F)cc1Cl | inactive | –
Clc1ccccc1-c1nc(-c2ccncc2)no1 | inactive | –
NC(=O)c1ccccc1[N+](=O)[O-] | inactive | –

Compound | Potency | viability change, negative = cytotoxic
CC(C)c1ccccc1O | inactive | –
CCCC(c1cc(C(C)(C)C)c(O)cc1C)c1cc(C(C)(C)C)c(O)cc1C | 24.6 µM (active) | –
CCCCCCC(C)Nc1ccc(Nc2ccccc2)cc1 (stereo not given) | inactive | –
[K+] | inactive | –
ICCc1ccccc1 | inactive | –
Clc1ccc(Cn2c(CN3CCCC3)nc3ccccc32)cc1 | inactive | –
Oc1ccc2c(c1)CCC2 | inactive | –
CC(C)=CCCC(C)CCOC(=O)C(C)C (stereo not given) | inactive | –
CCN(CCO)c1cccc(C)c1 | inactive | –
NC(=O)C(=O)N/N=C/c1ccc([N+](=O)[O-])o1 | inactive | –
COc1ccc(/C=C/C(=O)c2ccc(OC)cc2OC)cc1 | inactive | –
Cc1cc(=O)oc2cc(O)cc(O)c12 | inactive | –
CCC(Cc1ccccc1)(C(=O)c1ccc(N2CCOCC2)cc1)N(C)C (stereo not given) | inactive | –
Cc1nnc(SCC2=C(C(=O)O)N3C(=O)[C@@H](NC(=O)Cn4cnnn4)[C@H]3SC2)s1 | inactive | –
CCCOCCC | inactive | –
CCCCC1C(=O)N(c2ccccc2)N(c2ccc(O)cc2)C1=O (stereo not given) | inactive | –
C[C@](N)(Cc1ccc(O)cc1)C(=O)O | – | -1.28% [at 8.39 µM]
CN1Cc2cc(C(=O)N3CCC(C4CCNCC4)CC3)ccc2NC(CC(=O)O)C1=O (stereo not given) | inactive | –
O=C1OC(O)C(C(Cl)Cl)=C1Cl (stereo not given) | inactive | –
O=[N+]([O-])c1ccc(NCCO)c(OCCO)c1 | inactive | –
